Screening results deposited in PubChem BioAssay by The Scripps Research Institute Molecular Screening Center.
In the library only some 4.1% were active in any assay of this set; here they are far more common.
hgDAF12 agonist = agonists of H. glycines DAF-12 nuclear receptor. HEK293 GAL4-hgDAF12 UAS-luciferase reporter, agonist luminescence; normalized to butyrate control. hit rate 1.8% among 370,000. activation, % at 6.8 µM;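 active = activation above a cutoff set at the mean of all screened compounds plus 3 SD, cut at about 10% in these data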;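 also: 0% = DMSO wells and 100% = sodium butyrate wells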
ssDAF12 agonist = activates DAF-12 receptor from parasite S. stercoralis | HEK293 ssDAF-12/GRIP1 lit1-tk-luc reporter, luminescence; % of 3 µM dafachronic acid response | activation, % at 6.8 µM | hit rate 1% among 370,000 | AID 652126;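 active = activation above the mean over all tested compounds plus 3 SD, cut at about 0.9% in these data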;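 also: 0% = DMSO-only wells and 100% = 3 µM delta7-dafachronic acid wells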
hcDAF-12 act = H. contortus DAF-12 activation, primary screen. activation, % at 6.8 µM. hit rate 1.4% among 370,000. HEK293 hcDAF-12 lit1-tk-luc reporter, luminescence; 0% DMSO, 100% Δ7-dafachronic acid;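 active = activation above the mean of all tested compounds plus 3 SD, cut at about 5.5% in these data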;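 also: 100% = response to 3 µM Δ7-dafachronic acid high control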
DAX1 inh-1 = inhibitors of DAX1 repression of SF-1 activated StAR promoter; HEK293T StAR-luciferase reporter, SF-1/DAX-1 repression relief; inhibition, % at 6.8 µM; hit rate 1.1% among 370,000; AID 652010;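 active = inhibition above the mean over all tested compounds plus 3 SD, cut at about 3.6% in these data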;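 also: 0% = DAX-1 cells with DMSO and 100% = cells lacking DAX-1 with DMSO; higher inhibition means more luminescence from relief of DAX-1 repression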
DAX1 inh-2 = inhibitors of human orphan nuclear receptor DAX1 (NR0B1); P51843; HEK293 Gal4-DAX1 luciferase reporter, luminescence; inhibition, % at 6.75 µM; hit rate 0.99% among 340,000; AID 504766;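 active = inhibition above the mean over all tested compounds plus 3 SD, cut at about 4.2% in these data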;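 also: 0% = DAX1-transfected cells with DMSO and 100% = empty-vector control cells with DMSO; inhibition shows as a rise in luminescence from relieved DAX1 repression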
Target sequence (P51843 207-470 limits assumed): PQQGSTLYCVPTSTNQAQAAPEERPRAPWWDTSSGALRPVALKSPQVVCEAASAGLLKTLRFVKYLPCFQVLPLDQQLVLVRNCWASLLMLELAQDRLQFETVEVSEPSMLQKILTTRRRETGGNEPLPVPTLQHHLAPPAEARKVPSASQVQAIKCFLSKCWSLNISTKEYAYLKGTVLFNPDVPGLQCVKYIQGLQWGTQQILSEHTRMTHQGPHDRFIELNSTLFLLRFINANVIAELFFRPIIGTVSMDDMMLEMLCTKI
An asterisk follows results filed as active; . = no result given.

SMILES | hgDAF12 agonist | ssDAF12 agonist | hcDAF-12 act | DAX1 inh-1 | DAX1 inh-2
Clc1ccc2c(c1)[C@H]1OCC[C@H]1[C@@H](c1ccco1)N2 | 8 | 0 | 5 | 2 | 2
Cc1occc1-c1nc(-c2ccccn2)no1 | 11* | 1 | 6.0* | 3 | -1
CC1Cc2ccccc2N1C(=O)CO/N=C/c1ccccc1OC(F)F (centres undefined) | -1 | -1 | -2 | -1 | 0
O=C1Nc2ccccc2SC1c1ccccc1 (centres undefined) | 0 | -1 | -2 | 0 | 0
CCOC(=O)c1sc(=NC(=O)c2c(F)cccc2F)n(C)c1C | 3 | -1 | 0 | 3 | 0
Fc1ccccc1-c1n[nH]c(=S)n1N=Cc1ccc(-c2ccccc2)cc1 | -2 | 0 | 0 | 2 | .
COc1ccc(-c2nc(SC(C)C(=O)NC3CC3)n[nH]2)cc1 (centres undefined) | 2 | -1 | 2 | 2 | 4.5*
c1ccc(Cc2c(-c3ccccc3)nc3c4ccccc4ccn23)cc1 | 2 | 0.9* | 5 | 0 | 1
CC(C)(C)c1ccc(-c2nc(-c3ccncc3)no2)cc1 | 6 | 0 | 2 | 3.7* | 2
CC(C)[C@H](NC(=O)OCc1ccccc1)C(=O)N[C@@H](Cc1ccccc1)C1(O)CN(C)C(C(=O)NCc2ccccn2)CO1 (some centres undefined) | -2 | -2 | -1 | . | .
O=C1CCCc2nc3c(cc21)C(O)Oc1c-3ccc2ccccc12 (centres undefined) | 12* | -1 | 2 | 2 | 1
CCCCOc1ccc(C(=O)n2ccc3ccc(-c4ccc5ccn(Cc6ccc(OC)cc6)c5c4)cc32)cc1 | -2 | -1 | -1 | -2 | .
CCc1ccccc1NC(=O)c1cc(C)nn1-c1ccccc1 | 0 | -1 | -1 | -1 | .
COC(=O)c1ccc(Cn2ccc3ccc(-c4ccc5ccn(C(=O)C6CCCCC6)c5c4)cc32)cc1 | 1 | -1 | -3 | 0 | .
Cc1ccc(S(=O)(=O)CCC(=O)Nc2cccc([N+](=O)[O-])c2)cc1 | 2 | -1 | 0 | 0 | 7.3*
O=[N+]([O-])c1cccnc1NCCc1c[nH]c2ccccc12 | 12* | 1.0* | 3 | 1 | 4
O=C(NCc1ccc(F)c(F)c1)C1CCC(CNS(=O)(=O)c2cccc3cccnc23)CC1 (centres undefined) | 3 | -2 | -3 | -1 | .
Cn1c(=O)c2c(ncn2CC(=O)Nc2nc3ccc(F)cc3s2)n(C)c1=O | 8 | 0 | 6.2* | 1 | 2
CN(C)c1cccc(/C=C2\CC3(OC(=O)c4ccc(F)cc4)CCCN2C3)c1 (centres undefined) | 0 | 0 | -1 | 1 | .
CCOC(=O)/C=C1/N(C)c2ccccc2C1(C)C | 0 | -1 | -1 | 1 | 6.1*
Cc1cccc(NC(=O)CSc2nc(=O)n3ccccc3n2)c1C | 0 | -1 | 1 | -1 | 1
COc1cc(/C=N/Nc2snc(SC)c2C#N)cc(OC)c1OC | -3 | -2 | -1 | -1 | -3
Cc1ccc(NC(=O)CSc2ccccc2NC(=O)c2cccc(Cl)c2)cc1Cl | 1 | -1 | 0 | 0 | -1
O=C(Nc1nc(-c2cc(F)ccc2F)cs1)c1ccccn1 | 4 | -1 | 2 | -1 | 0
CC(C)C[C@H](NC(=O)C1CCCC1)C(=O)N1CCC[C@H]1C(=O)NCc1ccccc1 | 2 | -1 | 0 | -1 | .
SMILES | hgDAF12 agonist | ssDAF12 agonist | hcDAF-12 act | DAX1 inh-1 | DAX1 inh-2
O=[N+]([O-])c1cc(N=Nc2ccc3ccccc3c2)ccc1O | 4 | 1.3* | 4 | 0 | 1
O=C(Nc1cccc(Cl)c1)OCCOc1ccccc1 | 4 | -1 | 1 | 0 | 6.0*
Cc1ccc([N+](=O)[O-])cc1-c1ccc(/C=N/NC(=O)CN2CCOCC2)o1 | 2 | 0.9* | 1 | 0 | -1
Cc1nn(CC(=O)Nc2cccc(Cl)c2)c(=O)c2cc(-c3ccccc3)nn12 | 2 | -1 | 0 | 0 | 1
O=C(Nc1ccc2ncccc2c1)c1ccccc1 | 0 | -1 | -3 | 0 | -1
Cc1ccccc1N(CC(=O)NC1CCCCC1)C(=O)CCCC(=O)Nc1ccccn1 | -1 | -1 | -3 | 0 | 5.0*
CC[C@]12c3[nH]c4ccc(Cl)cc4c3CCN1C(=O)[C@@H](CC(=O)NC/C=C(\C)CCC=C(C)C)C[C@@H]2C(=O)N1CCN(C(=O)c2ccco2)CC1 | 0 | 2.1* | -2 | -1 | -1
O=c1c(C=NCCCn2ccnc2)c(-c2ccccc2)[nH]n1-c1nc2ccccc2s1 | 3 | -1 | -1 | 4.3* | 2
CN1N=C(/C=C/c2ccccc2)CCC1=O | 3 | -1 | 1 | 2 | 1
